Source: PubChem BioAssay (several laboratories)
S1P2 ag = agonists of human S1P2 receptor; O95136; S1P2-expressing cell line, agonist reporter read-out; activation, % at 4.5 µM; 0.46% of 97,000 active; AID 729; in the data active = activation above about 16%;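 also: 0% = vehicle low control and 100% = maximal reference agonist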
Target sequence (O95136 whole entry, looked up): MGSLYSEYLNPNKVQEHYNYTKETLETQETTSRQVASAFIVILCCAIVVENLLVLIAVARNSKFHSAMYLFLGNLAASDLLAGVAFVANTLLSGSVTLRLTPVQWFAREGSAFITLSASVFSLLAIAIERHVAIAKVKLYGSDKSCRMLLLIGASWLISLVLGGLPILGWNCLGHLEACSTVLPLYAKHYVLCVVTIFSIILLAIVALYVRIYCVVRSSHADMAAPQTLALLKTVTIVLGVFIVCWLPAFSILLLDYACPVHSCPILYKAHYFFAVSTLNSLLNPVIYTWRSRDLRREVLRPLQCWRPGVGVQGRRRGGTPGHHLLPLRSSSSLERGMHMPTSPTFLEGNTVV
GALR2 ag = GALR2 (human) receptor agonism | O43603 | GALR2-expressing cells, agonist activation read-out | activation, % (no concentration beside the values) | 0.48% of 140,000 active | AID 803; in the data active = activation above about 5%, passing the limit was not always enough;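 also: 0% = vehicle buffer wells and 100% = reference agonist at full effect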
PTPN22 act = LYP (human) phosphatase activation | Q9Y2R2 | recombinant LYP, DiFMUP fluorescence; 0 = plate median, 100 = signal doubled | activation, % at 2 µM | 0.11% of 96,000 active;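 active = activation at 2 µM above a set limit, the mean plus 5 SD, cut at about 37% in these data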
LYP inh 2 = LYP (human) phosphatase inhibition | Q9Y2R2 | recombinant LYP catalytic domain, DiFMUP fluorescence | inhibition, % at 2 µM | 0.21% of 96,000 active | AID 640;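 active = inhibition at 2 µM at or above a set limit, the screen mean plus 3 SD, cut at about 24% in these data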;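 also: 0% = DMSO with enzyme and 100% = enzyme fully blocked by orthovanadate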
S1P2 blocker = S1P2 (human) receptor antagonism. 0.21% of 97,000 active. O95136. inhibition, % at 5 µM. cell-based S1P2 antagonist assay, inhibition at 5 uM; in the data active = inhibition above about 45%;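 also: CRE beta-lactamase reporter cells expressing human S1P2 stimulated with S1P; 0% = agonist at EC80 alone and 100% = agonist plus reference antagonist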
GALR2 antag = GALR2 (human) receptor antagonism. O43603. GALR2-expressing cells, antagonist mode. inhibition, % at 4 µM. 0.39% of 140,000 active; in the data active = inhibition above about 27%;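 also: cells stimulated with galanin 1-16 at roughly its EC80; 0% = agonist challenge control and 100% = basal control without agonist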
Active calls of the source: *. A selection: hits, their analogues and other compounds. The true share with any hit is near 1.4%.

`COc1ccc(N=C2NC(=O)S/C2=C\c2ccc(N(C)C)cc2)cc1` gave S1P2 ag -2.9, GALR2 ag -2.1, PTPN22 act -5.2, LYP inh 2 2.5, S1P2 blocker 7.0 and GALR2 antag 10.8.
CSc1nc2ccccc2n1Cc1c(Cl)cccc1Cl was read as S1P2 ag -3.2, GALR2 ag -0.4, PTPN22 act -10.1, LYP inh 2 11.9, S1P2 blocker -43.7 and GALR2 antag -12.1.
`CCC(C)NC(=O)c1ccccc1C(=O)NC(C)CC` (configuration not stated) gave S1P2 ag -0.7, GALR2 ag -1.8, PTPN22 act 3.9, LYP inh 2 -5.7, S1P2 blocker 58.1* and GALR2 antag -15.8.
For COc1cccc2c1C(=O)c1c(O)c3c(c(O)c1C2=O)C[C@@](O)(C(C)=O)C[C@@H]3O[C@H]1C[C@H](N)[C@H](O)[C@H](C)O1 the results were GALR2 ag -2.0 and GALR2 antag 98.2*.
For O=C1CCCN1CCCNc1ncnc2c1[nH]c1ccc(Cl)cc12 the results were S1P2 ag 17.0*, GALR2 ag -1.3, PTPN22 act 6.0, LYP inh 2 -2.0, S1P2 blocker 11.4 and GALR2 antag -18.1.
For O=C(Nc1nnc(CSCc2ccc(F)cc2)s1)c1ccc([N+](=O)[O-])cc1 the results were GALR2 ag -1.7 and GALR2 antag 0.7.
Screening CC(C)CC(=O)NC(NC(=S)Nc1sc2c(c1C#N)CCCC2)C(Cl)(Cl)Cl (configuration not stated) returned S1P2 ag -3.8, GALR2 ag -1.0, PTPN22 act -9.2, LYP inh 2 12.8, S1P2 blocker 8.1 and GALR2 antag -14.0.
Screening CCOC(=O)c1c(-n2cccc2)sc2c1CCCC2=O returned GALR2 ag 0.3 and GALR2 antag 6.3.
O=C(CSc1nnc(CCCO)n1-c1ccccc1)Nc1nccs1 was read as GALR2 ag -1.4 and GALR2 antag 7.6.
`CC12CCC(C(=O)N(CC(O)CN3CCCCCC3)C1=O)C2(C)C` (configuration not stated) gave GALR2 ag 1.0 and GALR2 antag 1.2.
COc1ccccc1CNC(=O)c1c(N)n(CCCN2CCOCC2)c2nc3ccccc3nc12 was read as S1P2 ag 58.4*, GALR2 ag 28.1*, PTPN22 act 14.2, LYP inh 2 -8.9, S1P2 blocker -93.0 and GALR2 antag -16.4.
`O=C(C1=NN(c2ccccc2)C2C(=O)N(c3ccccc3)C(=O)C12)c1ccccc1` (configuration not stated) gave GALR2 ag -1.8 and GALR2 antag 18.7.
`COc1ccc(-c2ccc(C#N)c(SCC(=O)Nc3sc4c(c3C#N)CCC4)n2)cc1` gave S1P2 ag -1.8, GALR2 ag -0.7, PTPN22 act -0.2, LYP inh 2 -3.3, S1P2 blocker -8.4 and GALR2 antag 10.3.
`CCn1cc(C(=O)NCC(=O)OC)c2cc(OC)c(OC)cc2c1=O` gave S1P2 ag 5.1, GALR2 ag 0.4, PTPN22 act -2.0, LYP inh 2 -1.2, S1P2 blocker -15.8 and GALR2 antag -2.5.
Fc1ccc(-n2nnnc2-c2cnc(-c3cccs3)nc2C(F)(F)F)cc1 was read as S1P2 ag -10.9, GALR2 ag -1.2, PTPN22 act -9.7, LYP inh 2 14.4, S1P2 blocker 76.1* and GALR2 antag 10.5.
Screening CCOC(=O)c1c(NC(=O)c2nn(CC)cc2Br)c(C#N)nn1-c1ccccc1 returned S1P2 ag 1.2, GALR2 ag 0.2, PTPN22 act 10.2, LYP inh 2 -9.7, S1P2 blocker -24.0 and GALR2 antag 11.0.
`CC(C)OC(=O)c1c(N)n(CCCN2CCOCC2)c2nc3ccccc3nc12` gave S1P2 ag 1.3, GALR2 ag 3.0, PTPN22 act 4.6, LYP inh 2 -4.6, S1P2 blocker -29.2 and GALR2 antag 0.2.
`O=C(CCCn1c(=S)[nH]c2cc3c(cc2c1=O)OCO3)N1CCN(c2ccccc2F)CC1` gave S1P2 ag 31.5*, GALR2 ag -3.0, PTPN22 act -3.1, LYP inh 2 0.4, S1P2 blocker -1.5 and GALR2 antag 13.3.
For Cc1cccc(C)c1OCc1nnc(SCC(=O)Nc2nccs2)n1-c1ccccc1 the results were S1P2 ag -0.1, GALR2 ag 6.5*, PTPN22 act 7.7, LYP inh 2 -12.7, S1P2 blocker 8.2 and GALR2 antag -6.8.
`C#CCNc1nc(CC)nc2c1nnn2Cc1ccccc1F` gave S1P2 ag 28.0*, GALR2 ag -0.1, PTPN22 act -2.4, LYP inh 2 1.3, S1P2 blocker -29.5 and GALR2 antag -2.9.
For CCOC(=O)N1CCN(C(=O)CSCC(=O)Nc2nc(-c3ccc(-c4ccccc4)cc3)cs2)CC1 the results were S1P2 ag -6.1, GALR2 ag 0.5, PTPN22 act -1.1, LYP inh 2 1.1, S1P2 blocker 86.8* and GALR2 antag 7.0.
For O=C(N/N=C/C=C/c1ccccc1)C(O)c1ccccc1 (configuration not stated) the results were S1P2 ag -4.5, GALR2 ag -5.1, PTPN22 act 5.6, LYP inh 2 -3.3, S1P2 blocker 9.0 and GALR2 antag 30.1*.
`COc1ccc(-n2nc(C(=O)c3cccs3)cc(-c3nc4ccccc4[nH]3)c2=N)cc1` gave S1P2 ag 22.3*, GALR2 ag -1.4, PTPN22 act -21.3, LYP inh 2 18.8, S1P2 blocker -44.8 and GALR2 antag 6.6.
Cc1ccc(S(=O)(=O)Nc2ccc3nc(C)sc3c2)cc1 was read as S1P2 ag -3.3, GALR2 ag -0.5, PTPN22 act 8.4, LYP inh 2 -8.5, S1P2 blocker 6.2 and GALR2 antag 15.0.
Screening O=C(COC(=O)c1cnc(Cl)c(Cl)c1)Nc1ccc(S(=O)(=O)N2CCCC2)cc1 returned GALR2 ag -0.6 and GALR2 antag -9.5.
For COc1cccc(-c2nnc(NC(=O)c3ccc4ncsc4c3)o2)c1 the results were GALR2 ag -0.3 and GALR2 antag 4.3.
Screening CC1(C)CC(=O)C(=C2SCCCS2)C(=O)C1 returned GALR2 ag -0.3 and GALR2 antag -9.4.
Screening Cc1cccn2c(=O)c3cc(C(=O)NCCc4ccccc4)c(=N)n(CCCn4ccnc4)c3nc12 returned S1P2 ag 64.2*, GALR2 ag 8.3, PTPN22 act 10.6, LYP inh 2 -6.5, S1P2 blocker -98.4 and GALR2 antag -4.6.
Screening COCCNC(=O)c1c(N)n(-c2cccc(C)c2)c2nc3ccccc3nc12 returned S1P2 ag 10.2, GALR2 ag 3.5, PTPN22 act 9.6, LYP inh 2 -10.3, S1P2 blocker -11.6 and GALR2 antag 2.6.
Screening C/C(=N\NC(=O)c1cc(-c2cccc([N+](=O)[O-])c2)n[nH]1)c1ccccc1O returned GALR2 ag -0.7 and GALR2 antag -10.9.
Screening CC(=O)Nc1ccc(-c2nnc(SCC(=O)c3ccc4c(c3)Cc3ccccc3-4)n2C)cc1 returned S1P2 ag -4.2, GALR2 ag 4.9*, PTPN22 act -10.9, LYP inh 2 14.4, S1P2 blocker -8.7 and GALR2 antag -31.2.
O=[N+]([O-])c1ccc2c(c1)C(N1CCOCC1)/C(=C/COc1ccc(Cl)cc1Cl)O2 (configuration not stated) was read as S1P2 ag -3.0, GALR2 ag -3.4, PTPN22 act 9.7, LYP inh 2 -4.1, S1P2 blocker -26.2 and GALR2 antag 8.2.
Screening C=CCn1c(N)c(C(=O)Nc2ccccc2)c2nc3ccccc3nc21 returned GALR2 ag 8.1* and GALR2 antag -9.0.
For CCn1cc(C(=O)Nc2ccc3c(c2)OCCO3)c2cc(OC)c(OC)cc2c1=O the results were S1P2 ag 29.3*, GALR2 ag -1.5, PTPN22 act 0.5, LYP inh 2 -0.4, S1P2 blocker 1.1 and GALR2 antag -7.1.
